Records with an inconclusive call do not appear. A number with no mark means an inactive call. Calls follow the shape of the dose curve; as a rule, active = well fitted curve in the direction sought with a large enough effect in the signal ratio; inconclusive = small, poorly fitted or top-dose-only effect, or effect the other way, or a change in a side signal; inactive = no such curve, though single readings can be large or run the other way; the % refers to the signal ratio.
Assay: Validation of Assay for Modulators of Lamin A Splicing (AID 1459);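 also: cells exposed to compound for two days before reading; 0% is about no effect; ratio rise marks activators and ratio drop marks inhibitors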
Settings: Lamin A splicing dual RFP/GFP fluorescence reporter; series mostly up to 9.22 µM; ratio change, both ways: at the top concentration
Description: Hutchinson-Gilford Progeria Syndrome (HGPS) is a pediatric premature aging disease caused by a spontaneous mutation in the lamin A/C (LMNA) gene. The mutation activates a cryptic splice site in the LMNA pre-mRNA which results in production of a pre-lamin A protein that cannot be processed properly. The mutant protein accumulates in the nucleus and negatively affects numerous cellular functions. Correction of the splicing defect in HGPS patient cells using a targeted oligonucleotide (exo11) leads to reversal of the cellular disease phenotypes. To identify small molecule modulators of aberrant LMNA splicing, a homogenous assay was constructed in HeLa cells that used a GFP containing minigene to report on correction of aberrant splicing in lamin A and a RFP (DsRed2) to report on cell viability, uniformity and nonspecific effects on the assay signal. This assay was adapted to laser-scanning microplate cytometry (Acumen, TTP Labtech) where miniaturization of the assay to a 1,536-well plate format was possible.
Bowen, W. P.; Wylie, P. G. Application of Laser-Scanning Fluorescence Microplate Cytometry in High Content Screening. Assay Drug Dev Technol 2006;4:209-221.
Scaffidi P, Misteli T. Reversal of the cellular phenotype in the premature aging disease Hutchinson-Gilford progeria syndrome. Nat. Med. 2005;11:440-445.
NCGC Assay Protocol Summary:
Reagents/Controls: Stable clones expressing DsRed2 and lamin A-EGFP were generated by Cell and Molecular Technologies in S3 HeLa cells.
HeLa cells were prepared for the assay when they were 70-90% confluent. The cells were counted and resuspended in Opti-MEM I (no phenol red; Gibco), 2% FBS, 1% penicillin/ streptomycin (Gibco) at concentration of 120 cells/uL concentration. The suspension was passed through a Falcon basket filter with pore size 40um (Beckton Dickson).
Control titrations: column […] 1536-well plate contained a sixteen point titration (1:2 dilutions) in duplicate of ancitabine (Sigma: A8598) beginning at 40 uM final concentration. Column 2 contained a sixteen point titration (1:2 dilutions) of cycloheximide beginning at 1.4 mM final concentration. Column 3 contained ancitabine at 40 uM and column 4 contained was the vehicle control (0.5% DMSO final concentration).
5 uL of HeLa cells were plated in Aurora LoBase black clear bottom (cyclic-olefin polymer) 1536-well plates at a final density of 600 cells/well. Controls and library compounds were added with a 1536-well pin array using the Kalypsys pin-tool. The plates were then incubated for 48 hrs in a cell-culture incubator (37 °C; 5% CO2, 98% humidity). Following incubation the plates were read on the Acumen Explorer using the 488 nm laser. Data was collected on objects between 10 and 100 um in size. Cell objects were defined by a 15 um width x 10 um depth filter. The ratio of the total object intensity in PMT1 (500-530 nm emission; GFP) over PMT3 (575-640 nm emission; RFP) was calculated for analysis.
Keywords: NIH Roadmap, MLSCN, MLI, MLSMR, qHTS, NCGC, lamin A, Progeria, RNA splicing.
In the case of CN1CCN(c2ccc3ccccc3n2)CC1, the “ratio change, both ways” value is reported as -5.49%.
With COc1ccc(CCN)cc1O the “ratio change, both ways” value was 12%.
In the case of CN1C2CCC1CC(OC(=O)C(CO)c1ccccc1)C2 (centres undefined), the “ratio change, both ways” value is reported as -12.1%.
For N[C@H](CCCCCP(=O)(O)O)C(=O)O, the “ratio change, both ways” value was 3.85%.
For COc1ccc2[nH]cc(CCN(C)C)c2c1, the “ratio change, both ways” value was -6.3%.
For O=[N+]([O-])c1ccc(O[C@@H]2O[C@H](CO)[C@@H](O)[C@H](O)[C@H]2F)c([N+](=O)[O-])c1, the “ratio change, both ways” value was -18.7%.
With CC(=O)OCC1=C(C(=O)[O-])N2C(=O)[C@@H](NC(=O)CCC[C@@H](N)C(=O)[O-])[C@H]2SC1.[Zn+2] the “ratio change, both ways” value was -9.4%.
In the case of COc1cc(CCN)ccc1O, the “ratio change, both ways” value is reported as 4.4%.
For CP(=O)(O)CCCN, the “ratio change, both ways” value was -10.2%.
With CC(O)C(C)OC(=O)[C@@H]1C[C@@H]2c3cccc4c3c(cn4C(C)C)C[C@H]2N(C)C1 (some centres undefined) the “ratio change, both ways” value was 3.16%.
With C=CCN1CCC2(C)c3cc(O)ccc3CC1C2C (centres undefined) the “ratio change, both ways” value was -13%.
For N[C@@H](Cn1cc(I)c(=O)[nH]c1=O)C(=O)O, the “ratio change, both ways” value was -5.65%.
In the case of COC(=O)c1cc2c(cn1)[nH]c1ccccc12, the “ratio change, both ways” value is reported as 11.7%.
With C[N+]1(C)CCc2cc3c(cc2C1C1OC(=O)c2c1ccc1c2OCO1)OCO3 (centres undefined) the “ratio change, both ways” value was 9.98%.

Source: PubChem BioAssay (NCATS)
